CRFR2-BP antag: antagonists of CRF-binding protein/CRF-R2 receptor complex | HEK293 CRF-R2/CRF-BP, CRF-induced calcium fluorescence | inhibition, % at 11.8 µM | 0.59% of 350,000 active | AID 588475;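 active = inhibition of the ligand-induced calcium signal above about 50% at the single tested concentration, limit read from the data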
TMEM16A act: activates or potentiates the mouse TMEM16A chloride channel; 0.3% of 340,000 active; AID 623877; Q8BHY3; B-score at 10 µM; HEK293 TMEM16A/YFP-H148Q/I152L, iodide quench fluorescence; stronger effect = lower value;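 active = fluorescence-ratio B-score plate-corrected deviation score at least 3 library SD below zero, with starting fluorescence score within 5 deviations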;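 note: channel opened by trigger with iodide after compound preincubation; score built on the fluorescence ratio of max minus min over baseline; more negative score means more quench and so TMEM16A activation or potentiation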
ANO1 block: mouse TMEM16A channel inhibition, primary screen; HEK293 TMEM16A/YFP iodide influx fluorescence, ionomycin; normalized B-score (activity score, 25-100; higher = stronger inhibition) at 10 µM; 1.2% of 310,000 active; AID 588511;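 active = ratio plate-corrected score three or more library SD toward inhibition, starting fluorescence score within five deviations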;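 note: score derived from kinetic fluorescence span divided by baseline fluorescence per well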
NR3A LBD binder: modulators (binders) of human NR3A ligand-binding domain. NR3A LBD differential scanning fluorimetry, Tm shift; 0% = protein alone, 100% = glycine-bound protein. Tm shift relative to glycine control, % at 25 µM. AID 1259313. 2.5% of 340,000 active;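 active = melting temperature shift of at least 10% of the positive control shift, at one fixed dose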
CRFR2-BP ag: CRF-BP/CRF-R2 complex agonism | activation, % at 13.2 µM | 0.46% of 350,000 active | HEK293 CRF-R2/CRF-BP, calcium dye fluorescence (FLIPR); percent of saturating CRF peptide response;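 active = activation of at least 50%, plus an integration ratio under a set limit after plate pattern correction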;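 note: plate controls were neutral control wells without compound for no effect and CRF at EC100 for full effect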
MPTP block: permeability transition pore inhibition; inhibition, % at 10 µM; 1.4% of 360,000 active; isolated mouse mitochondria, Ca2+ swelling absorbance, 30 min;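 active = inhibition of 50% or more, scaled per plate between neutral and stimulator controls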;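 note: 0% = DMSO wells given calcium and 100% = 1 mM EGTA wells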
TMEM16A reconf: TMEM16A (mouse) chloride channel inhibition, re-confirmation; 39% of 2,300 active; inhibition, % at 10 µM; shares compounds with ANO1 block; HEK293 TMEM16A/YFP-H148Q, iodide quench fluorescence; ionomycin added to raise cell calcium;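 active = mean duplicate percent inhibition, scaled so buffer wells are 0 and the reference blocker 100, over three buffer SD above buffer mean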
TMEM16A Ca cntr: calcium mobilization counter-screen hit for TMEM16A inhibitor series | TMEM16A/YFP HEK293, Fluo4 calcium mobilization | AID 652231 | 2% of 2,300 active | calcium response (% of ionomycin), % at 10 µM | shares compounds with ANO1 block;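 active = duplicate-averaged calcium signal over 20% of the ionomycin maximum, relative to buffer baseline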;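 note: each well's signal is peak minus trough fluorescence divided by its pre-addition baseline; 0% = buffer wells and 100% = ionomycin wells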
YFP-HEK293 quench: counter-screen for TMEM16A inhibitors: effect in parental YFP-HEK293 cells. shares compounds with ANO1 block. iodide YFP quench, ionomycin. YFP ratio F(max-min)/F0 at 10 µM. 2,300 tested, under 10 active. AID 652233;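 active = yellow fluorescent protein signal ratio exceeding the buffer control mean by over 5 SD of those controls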;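 note: ratio is mean of duplicate wells from kinetic YFP trace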
ClC-1 rat inh: selectivity of TMEM16A inhibitors: inhibition of rat ClC-1 chloride channel; shares compounds with ANO1 block; CHO ClC-1-YFP, iodide influx fluorescence quench; iodide control reads 0, buffer control 100; ratio percent, % at 10 µM; 2,300 tested, under 10 active;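 active = duplicate-mean ratio percent above the mean of iodide-only control wells, which defines zero, plus 5 of their SD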;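 note: higher percent means stronger block of ClC-1 iodide influx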
Target sequence (P35524 whole entry, looked up): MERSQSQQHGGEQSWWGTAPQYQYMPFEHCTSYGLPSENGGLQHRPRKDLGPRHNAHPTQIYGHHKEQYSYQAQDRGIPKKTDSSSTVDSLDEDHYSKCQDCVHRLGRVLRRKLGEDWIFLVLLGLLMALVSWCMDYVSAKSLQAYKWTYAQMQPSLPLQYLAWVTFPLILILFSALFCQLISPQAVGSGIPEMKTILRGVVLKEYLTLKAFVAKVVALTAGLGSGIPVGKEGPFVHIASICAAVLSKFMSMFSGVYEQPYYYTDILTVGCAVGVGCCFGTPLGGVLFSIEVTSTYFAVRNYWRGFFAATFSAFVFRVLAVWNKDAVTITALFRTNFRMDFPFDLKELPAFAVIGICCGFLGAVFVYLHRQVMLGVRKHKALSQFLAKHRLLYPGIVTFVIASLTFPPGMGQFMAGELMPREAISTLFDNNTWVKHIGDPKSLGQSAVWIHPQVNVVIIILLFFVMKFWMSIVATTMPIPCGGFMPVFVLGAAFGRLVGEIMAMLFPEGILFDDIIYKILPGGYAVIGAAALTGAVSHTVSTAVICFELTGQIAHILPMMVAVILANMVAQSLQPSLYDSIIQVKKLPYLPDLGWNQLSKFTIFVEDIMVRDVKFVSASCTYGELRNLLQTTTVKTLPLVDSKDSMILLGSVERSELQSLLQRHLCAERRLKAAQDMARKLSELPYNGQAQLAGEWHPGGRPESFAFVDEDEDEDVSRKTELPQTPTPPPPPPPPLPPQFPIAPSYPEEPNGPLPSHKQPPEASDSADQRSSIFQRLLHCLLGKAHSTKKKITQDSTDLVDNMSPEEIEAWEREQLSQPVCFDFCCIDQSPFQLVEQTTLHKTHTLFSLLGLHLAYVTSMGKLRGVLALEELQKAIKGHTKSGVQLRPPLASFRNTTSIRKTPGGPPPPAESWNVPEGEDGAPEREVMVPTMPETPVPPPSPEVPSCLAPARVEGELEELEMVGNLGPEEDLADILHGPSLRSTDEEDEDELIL
Numbers without * were called inactive; i = inactive; · = not tested or not shown. A selection: hits, their analogues and other compounds. The true share with any hit is near 5.1%.

SMILES	CRFR2-BP antag	TMEM16A act	ANO1 block	NR3A LBD binder	CRFR2-BP ag	MPTP block	TMEM16A reconf	TMEM16A Ca cntr	YFP-HEK293 quench	ClC-1 rat inh
CSc1ccccc1NC(=O)CN(C)C(=O)CNC(=O)c1ccc(Oc2ccccc2)cc1	-8	·	·	·	-1	2	·	·	·	·
COc1ccc(Oc2ccc(N/C=C3\CCCC3=O)cc2)cc1	-9	i	i	-11	-2	1	·	·	·	·
CC(NC(=O)Cn1cnnn1)C12CC3CC(CC(C3)C1)C2 (configuration not stated)	-2	i	100*	-2	0	-2	i	i	-1.2	-10
CC(NCCc1ccc(O)cc1)C(O)c1ccc(O)cc1 (configuration not stated)	15	i	100*	1	-1	-2	i	i	-0.92	-10
Cn1c(CN2CCCCC2)nc2cc(NC(=O)c3ccc(Cl)cc3)ccc21	1	i	100*	0	0	0	23%*	i	-1.2	-3
CCCN1C(=O)S/C(=C\c2ccc(N3CCOCC3)o2)C1=O	17	i	i	0	29	-1	·	·	·	·
CCN(CC)S(=O)(=O)c1cc(C(=O)Nc2ccncc2)ccc1Cl	-12	i	100*	1	16	23	i	i	-1.1	-12
CC1=Cc2ccccc2C(C#N)N1C(=O)c1ccccc1 (configuration not stated)	-11	i	i	-1	-2	1	·	·	·	·
O=C(Nc1ccccc1)N1CCN(Cc2ccc3c(c2)OCO3)CC1	9	i	100*	-1	-1	-1	i	i	-1.2	2
COc1ccccc1C(=O)NC(=O)Nc1nc(-c2ccccc2)cc(C(F)(F)F)n1	-3	i	25*	-10	-1	2	i	i	-1.1	-12
CC(C)(C)c1cc(C(c2cccnc2)N2CCN(CCO)CC2)cc(C(C)(C)C)c1O (configuration not stated)	-2	i	100*	4	0	-2	68%*	i	-1.1	-42
CN1c2ccccc2C(O)=C(C(=S)Nc2ccc(Cl)cc2)S1(=O)=O	59*	i	100*	28*	0	34	20%*	i	-0.92	-8
CCN(CC)C(=O)C1=C(C)N(Cc2ccccc2)C(=O)C(CC(=O)NCCCN(C)C)C1 (configuration not stated)	5	·	·	·	6	1	·	·	·	·
N#Cc1c(-c2ccc(F)cc2)noc1N	-1	i	100*	-1	0	-2	i	i	-1	-13
Cc1cc(N/N=C/c2ccccc2Cl)nc(NCc2ccccc2)n1	-24	i	i	-2	-3	8	i	i	-1.1	-10
CC(C)(C)NC(=O)COC(=O)c1snc(C(=O)NC2CCCCC2)c1N	4	i	100*	-3	0	6	i	i	-0.99	-20
CCOC(=O)c1cc(-c2ccc(N)cc2)sc1N	11	i	i	-1	-1	3	·	·	·	·
Cc1nc(C(F)(F)F)c(C(=O)NC(=O)Nc2ccc(OC(F)(F)F)cc2)s1	-5	i	100*	-5	0	46	i	i	-1.1	4
COc1cccc(CN2C(=O)[C@@H]3Cc4c([nH]c5ccccc45)C(C)(C)N3C2=O)c1	-10	i	25*	-3	0	1	18%*	i	-1.1	-8

Compound activity as filed in PubChem.
